Test results from PubChem BioAssay AID504374 (National Center for Advancing Translational Sciences (NCATS), 2011).
“And” between values parts separate entries of the source, which are not always exact repeats. Equal values may be shown once. Out of some 1,500 compounds screened, about 100 (6.7%) were called active. Entries that show only a call come without a potency. Inconclusive results (about 7%) are left out. The sample holds actives, similar compounds and a random draw of the others, so the mix is not that of the screen. Calls come from the whole dose curve; as a rule, active = well fitted inhibition curve with a large enough effect; inconclusive = small, poorly fitted or top-dose-only effect, or effect the other way; inactive = flat fitted curve, though single readings scatter.

target: Runt-related transcription factor 1 (Homo sapiens) + Core-binding factor subunit beta (Homo sapiens) (UniProt Q01196+Q13951); test: qHTS Assay for Compounds Blocking the Interaction Between CBF-beta and RUNX1 for the Treatment of Acute Myeloid Leukemia: Hit Validation; settings: AlphaScreen CBFb-His/RUNX1-biotin binding; series mostly up to 59.8 µM; note: nearly all actives have a fitted effect of over 60% in size
Sequence (Q01196 whole entry, looked up): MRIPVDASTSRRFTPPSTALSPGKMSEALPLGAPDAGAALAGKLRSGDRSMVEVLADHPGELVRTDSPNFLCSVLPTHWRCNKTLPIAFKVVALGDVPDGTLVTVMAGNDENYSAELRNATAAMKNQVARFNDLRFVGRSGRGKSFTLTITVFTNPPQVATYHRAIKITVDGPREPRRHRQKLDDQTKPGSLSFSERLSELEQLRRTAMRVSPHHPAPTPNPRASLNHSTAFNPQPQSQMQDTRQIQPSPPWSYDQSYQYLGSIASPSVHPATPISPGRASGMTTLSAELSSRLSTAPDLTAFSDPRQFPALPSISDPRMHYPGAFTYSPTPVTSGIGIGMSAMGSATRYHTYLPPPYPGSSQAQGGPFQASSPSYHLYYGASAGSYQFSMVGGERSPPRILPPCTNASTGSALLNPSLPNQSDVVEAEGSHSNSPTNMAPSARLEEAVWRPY
Sequence (Q13951 whole entry, looked up): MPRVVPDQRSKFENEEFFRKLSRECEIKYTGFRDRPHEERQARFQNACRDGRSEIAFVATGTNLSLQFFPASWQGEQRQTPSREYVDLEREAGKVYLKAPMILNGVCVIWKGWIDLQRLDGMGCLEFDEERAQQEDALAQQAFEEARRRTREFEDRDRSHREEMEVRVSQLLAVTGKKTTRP
Method in brief: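 Compounds were added to a premixed CBF-beta-His/RUNX1-biotin complex (30 nM each, 20 min) for 15 min. Nickel and streptavidin AlphaScreen beads followed for 90 min at room temperature, with emission at 440 nm […].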
Potency is the fitted concentration of half-maximal effect.

| SMILES | Potency |
| --- | --- |
| CCc1c(C#N)sc(C(N)=O)c1CC | inactive |
| COc1ccc(C(=O)/C=C/Nc2cc(C)ccn2)cc1 | inactive |
| O=C(Nc1ccc(Cl)cc1)Nc1ccc(C(=O)N2CCOCC2)cc1 | inactive |
| Clc1ccccc1/C=C/c1nc(-c2ccccn2)no1 | inactive |
| CC(C)(C)OC(=O)N[C@@H](Cc1ccccc1)c1nnc(SCC(N)=O)o1 | inactive |
| Cc1onc(-c2ccccc2)c1C(=O)NC(=S)NNC(=O)c1ccco1 | inactive |
| O=C(CN1CCCc2ccccc21)N1CCc2ccccc21 | inactive |
| COc1cccc(C2/C(=C(/O)c3ccccc3)C(=O)C(=O)N2Cc2ccco2)c1 (stereo unspecified) | inactive |
| COc1ccc(/C(C#N)=C/c2ccccn2)cc1 | inactive |
| O=C(CSc1n[nH]c(=O)[nH]c1=O)N1CCCCCC1 | inactive |
| COc1ccc(/C(C)=N/NC(=O)CNC(=O)Cc2ccccc2)c(OC)c1 | inactive |
| COC(=O)CC1C(=O)NCCN1C(=S)Nc1ccc(F)cc1 (stereo unspecified) | inactive |
| CCC1(C)N=C(N)Nc2nc3cc(C)c(C)cc3n21 (stereo unspecified) | inactive |
| Cc1cc(OCC(=O)c2cccc(C(F)(F)F)c2)n2cnnc2n1 | inactive |
| COCCCN1CCN(C2Cc3ccccc3Sc3ccc(Cl)cc32)CC1 (stereo unspecified) | 12.2 µM (active) |
| O=C(NC(=S)NNC(=O)c1ccccc1O)c1ccco1 | 1.26 µM (active) |
| Cc1ccc(/C=N/n2c(-c3ccncc3)n[nH]c2=S)s1 | inactive |
| CSC(=Nc1ccccc1)Nc1ccccc1 | inactive |
| CCOC(=O)NC1=NCC(C)S1 (stereo unspecified) | inactive |
| NC(=O)C1CCN(c2c([N+](=O)[O-])cc(C(F)(F)F)cc2[N+](=O)[O-])CC1 | inactive |
| Cc1ccc(S(=O)(=O)NC(=O)Nc2ccc(OC(F)F)cc2)cc1 | inactive |
| CC(=O)Nc1ccc(OCCOc2ccc([N+](=O)[O-])cc2)cc1 | inactive |
| COc1cccc2c1NC(C(=O)O)C1CC=CC21 (stereo unspecified) | 14.1 µM (active) |
| c1ccc(-c2ccc(-c3ccccn3)nn2)nc1 | 2.82 µM (active) |

| SMILES | Potency |
| --- | --- |
| CC(C)(C)C(=O)Nc1ccc(NC(=O)C(C)(C)C)cc1 | inactive |
| Cc1cc(NC(=O)Nc2cc(Cl)ccc2C)no1 | inactive |
| COC(=O)[C@H](CC(C)C)NC(=O)NCCC1=CCCCC1 | inactive |
| NC(=S)N/N=C/c1ncc(C(F)(F)F)cc1Cl | 25.1 µM (active) |
| COC(=O)c1ccc(Cn2cc([N+](=O)[O-])cn2)cc1 | inactive |
| c1ccc(-c2nnc(N3CCN(c4ccccc4)CC3)nc2-c2ccccc2)cc1 | inactive |
| Cc1cccc(C)c1NC(=S)N(CCN(C)C)C(C)c1ccccn1 (stereo unspecified) | 4.86 µM (active) |
| Cc1cccc(-c2n[nH]c(=S)n2/N=C/c2cccs2)c1 | inactive |
| Cc1ccc(-c2c[n+](CC(=O)Nc3ccccc3C)c3n2CCC3)cc1 | inactive |
| O=C(O)c1cccnc1C(=O)O | 14.1 µM (active) |
| CC1CC(C)(C)OC(C[N+]2(C)CCCCC2)O1 (stereo unspecified) | inactive |
| COCc1cc(=O)n2[nH]c(-c3ccco3)cc2n1 | inactive |
| COc1ccc(NC(=O)c2cccs2)cn1 | inactive |
| CC(C)(C)N1CCC1C(N)=O (stereo unspecified) | inactive |
| O=[N+]([O-])c1ccc2c(c1)S(=O)c1ccccc1-2 (stereo unspecified) | inactive |
| C=CCOc1c(CCC)cc(CCC)cc1C(N)=O | inactive |
| CC1CC(=O)Nc2ccccc2N1S(=O)(=O)c1ccc(Cl)cc1 (stereo unspecified) | inactive |
| Brc1ccc(C2Nc3cccc4cccc(c34)N2)o1 | 14.1 µM (active) |
| CC1=NN(c2nc3ccccc3s2)C(O)(C(F)(F)F)C1 (stereo unspecified) | inactive |
| CN1CCN(C(=O)Nc2cccc(-c3ccccc3)c2)CC1 | inactive |
| NC[C@@H](O)c1ccc(O)c(O)c1 | 2.82 µM (active) |
| CCCCCCC(=O)N(O)C1CC(=O)N(c2ccc(F)cc2)C1=O (stereo unspecified) | inactive |
| CCCCNC(=O)NCCN1CCOCC1 | inactive |
| Cc1cc(C)nc(N2N=C(C(F)(F)F)CC2=O)n1 | inactive |

| SMILES | Potency |
| --- | --- |
| Cc1ccc(C(=O)CSc2nnc(-c3snnc3C)n2C2CC2)cc1 | inactive |
| O=C(NC(=S)NNC(=O)c1cnccn1)c1ccc(F)cc1 | 2 µM (active) |
| Cc1ccc(Cl)cc1NC(=S)NN | inactive |
| CCOc1ccc(OCc2ccc(C(=O)NN)o2)cc1 | inactive |
| CNC(=O)/C(C#N)=C1\SC(Cc2ccc(F)cc2)C(=O)N1c1ccccc1C (stereo unspecified) | inactive |
| COCCn1c(-c2ccc(Cl)cc2)nc2oc3cc(OC)ccc3c(=O)c2c1=O | inactive |
| COC(=O)c1ccc(OC)c(OC)c1Cl | inactive |
| S=c1[nH]ccn1-c1ccccc1Cl | inactive |
| c1ccc(-c2n[nH]c(-c3ccccn3)n2)nc1 | 1 µM (active) and 708 nM (active) |
| CCN(CCS(=O)(=O)c1ccc(Cl)cc1)C(=O)Nc1ccccc1 | inactive |
| COc1ccc(N/C=C2\C(=O)c3c(sc(C)c3C)N(C)S2(=O)=O)cc1 | inactive |
| O=C1OCC2OC(O)C(O)C(O)C2OC(=O)c2cc(O)c(O)c(O)c2-c2c(O)c(O)c3oc(=O)c4c(c(O)c(O)c5oc(=O)c2c3c54)-c2c1cc(O)c(O)c2O (stereo unspecified) | 0.224 µM (active) |
| COc1cc(/C=N/Nc2ccc(S(N)(=O)=O)cc2[N+](=O)[O-])cc(OC)c1O | inactive |
| Cc1ccccc1Nc1ncc(C#N)c(N)n1 | inactive |
| Cc1cc(C)n2cnnc2n1 | inactive |
| O=C(N/N=C/c1ccc(Br)s1)c1ccco1 | inactive |
| C[N+](C)(C)CCCN(Cc1ccc2c(c1)OCO2)C(=O)NC1CCCCC1 | inactive |
| CC(=O)c1cnn(-c2ccc(Cl)c(Cl)c2Cl)c1C | inactive |
| O=c1oc2c(O)c(O)cc3c(=O)oc4c(O)c(O)cc1c4c23 | 0.158 µM (active) |
| CCO/C=C1\SC(=S)N(c2ccc(Cl)cc2)C1=O | inactive |
| Cc1ccc(NC(=S)Nc2ccccn2)cc1C | inactive |
| CC(=O)NCC1(O)CCCC(C)C1 (stereo unspecified) | inactive |
| COC(=O)Cc1[nH]c(=O)[nH]c1C(=O)OC | inactive |
| O=C(Nc1ccccc1)NC1CCCCNC1=O (stereo unspecified) | inactive |

| SMILES | Potency |
| --- | --- |
| c1ccc(CSc2ccc(-c3ccccn3)nn2)nc1 | 2.51 µM (active) |
| CN(C)c1ccc(N2C(=O)CC(c3ccccc3)CC2=O)cc1 | inactive |
| Cc1ccc(C)c(NC(=S)N(CCN(C)C)C(C)c2ccccn2)c1 (stereo unspecified) | 4.86 µM (active) |
| CCCCNC(=O)Nc1ccccc1CC | inactive |
| COc1ccc(CCNC(=S)NCCc2ccc(OC)c(OC)c2)cc1OC | inactive |
| Cc1cc([N+](=O)[O-])nn1CC(=O)N/N=C/c1ccccc1F | inactive |
| Cn1c(=O)c2c(nc(N3CCOCC3)n2C/C=C/c2ccccc2)n(C)c1=O | inactive |
| N#CC(C#N)=Cc1ccc(OC(=O)c2ccccn2)cc1 | 6.12 µM (active) |
| O=C(c1ccccc1)c1ccc2c(c1)OCCCO2 | inactive |
| CCN(CC)C(=S)SSC(=S)N(CC)CC | 0.794 µM (active) |
| Cc1onc(-c2c(F)cccc2Cl)c1C(=O)Nc1ccccc1N1CCOCC1 | inactive |
| COc1ccccc1NC(=S)NC1CCCCCCCCCCC1 | inactive |
| Cc1cc(C)cc(NC(=O)NCC(O)COc2ccc([N+](=O)[O-])cc2)c1 (stereo unspecified) | inactive |
| CC1=NN(c2ccccc2)C(=O)/C1=C/C=C/c1ccc(N(C)C)cc1 | 1.12 µM (active) |
| CCNC(=O)NC(=O)c1csc([N+](=O)[O-])c1 | inactive |
| Cc1oc(S(=O)(=O)N2CCCC2)cc1C(=O)Nc1ccc(F)cc1 | inactive |
| Cc1ccccc1NC(=S)Nc1ccccn1 | inactive |
| O=C(/C=C/c1ccccc1)Nc1cccnc1Oc1ccccc1F | inactive |
| O=c1c(-c2cc(O)c(O)c(O)c2)coc2cc(O)c(O)c(O)c12 | 0.447 µM (active) |
| O=C1CC(Sc2ccc(Cl)cc2)C(=O)N1c1ccc2c(c1)OCCO2 (stereo unspecified) | inactive |
| CC(=O)NNC(=S)Nc1cccc(F)c1 | inactive |
| COc1ccc2c(C)cc(C)nc2n1 | inactive |
| COc1ccc(CCN(C)CCC(=O)Nc2cccc(C)c2)cc1OC | inactive |
| CCCc1nc2sc3ccccc3c(=O)c2c(=O)n1Cc1ccc(OC)cc1 | inactive |

| SMILES | Potency |
| --- | --- |
| CCOC(=O)/C(C#N)=C/Nc1cc(F)ccc1C | inactive |
| O=S(=O)(c1ccc(C(F)(F)F)cc1)N1CCCN(c2ccc(C(F)(F)F)cn2)CC1 | inactive |
| O=C(N/N=C/c1ccc2c(c1)OCCO2)c1ccncc1 | inactive |
| Oc1ccc(/C=N/NC(=S)Nc2cccnc2)c(O)c1O | 1.26 µM (active) |
| O=C(N/N=C/c1ccco1)c1cc(C2CC2)[nH]n1 | inactive |
| CSc1ccc(NC(=O)Nc2cc(C)ccn2)cc1 | inactive |
| CCOC(=O)/C(C#N)=C/c1ccc(OC(=O)c2ccccn2)cc1 | 3.86 µM (active) |
| CC(=O)C1C(=O)CC(c2ccc(Cl)cc2)CC1=O (stereo unspecified) | inactive |
| Cc1onc(-c2c(Cl)cccc2Cl)c1C(=O)Nc1nc(C(C)(C)C)cs1 | inactive |
| Oc1ccc(/C=N/NC(=S)Nc2cccnc2)c(O)c1 | 1.58 µM (active) |
| CCOC(=O)N1CCc2c(sc3nc[nH]c(=O)c23)C1 | inactive |
| CC(=O)c1c(C)nc(Nc2nc3ccccc3s2)nc1C | inactive |
| CCCOc1ccc(-c2nc(-c3ccc([N+](=O)[O-])cc3)cs2)cc1 | inactive |
| CCCCC(=O)Nc1ccc(NC(=S)NC(=O)c2ccco2)cc1OC | inactive |
| CCCC(=O)NC(c1cccs1)c1cc([N+](=O)[O-])c2cccnc2c1O (stereo unspecified) | 3.98 µM (active) |
| COc1ccc(C2=NOC(CNC(=O)c3ccccc3Br)C2)c(OC)c1 (stereo unspecified) | inactive |
| CCn1c(NC(=O)C(C)C)c(-c2cccs2)c(=O)c2ccccc21 | inactive |
| N#Cc1cnn(-c2ccccc2)c1NC(=O)CN1CCOCC1 | inactive |
| Clc1ccc(-c2ccccc2)nn1 | inactive |
| Cc1cccnc1NC(=O)c1csnn1 | inactive |
